# Screening results (PubChem BioAssay)
# SARS PLP yeast – inhibitors of SARS-CoV papain-like protease in yeast; S. cerevisiae expressing SARS-CoV PLpro, growth rescue; Potency, µM (titrated, usually from 32.9 µM), without a hit: top-dose activity, positive = growth rescue, actives largely listed as activators; AID 485353; actives 0.19% (n = 330,000); calls by dose curve; further: 0% is about no effect; nearly all actives have a fitted effect of over 55% in size
# AMA1-RON2 inh – disrupts binding of P. falciparum AMA1 to RON2; actives 0.2% (n = 360,000); AlphaScreen AMA1-biotinylated RON2 peptide binding; Potency, µM (titrated, usually from 58.2 µM), inactives show at the highest dose activity change, negative = inhibition, hits mostly inhibitors; AID 720542;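 further: 0% = vehicle wells and -100% = peptide control; nearly all actives have a fitted effect of over 45% in size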
#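 AMA1 (3D7) with his tag at 25 nM final met compounds first, then biotinylated RON2 peptide at 25 nM; detection used donor plus acceptor beads, 10 µg/mL apiece, read by AlphaScreen after 30 min at room temperature.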
# Pf growth 96h – P. falciparum growth inhibition at 96 hours | P. falciparum luciferase reporter growth, 96 h | Potency, µM (highest dose often 28.7 µM), for the others: at the highest dose activity change, negative = inhibition, actives largely listed as inhibitors | actives 6.9% (n = 320,000); further: on the % scale 0 is the no-effect control and ±100 the full control effect
#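 Two parasite generations (96 h, 37 C, 5% CO2) of compound exposure in infected erythrocytes (0.05% parasitemia, 2% hematocrit). Luciferase-reporter P. falciparum; decreased luminescence indicates inhibited growth, aimed at apicoplast-acting delayed death.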
# NS1 function inh – influenza NS1 inhibition; Potency, µM (highest dose often 46.1 µM), for the others: at the highest dose activity, positive = more growth; actives 0.4% (n = 270,000); AID 2326; calls by dose curve; further: actives are rising curves; nearly all actives have a fitted effect of over 50% in size
#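 S. cerevisiae expressing influenza A NS1, grown in glucose, washed, then diluted 1:100 into pH 6.0 -URA galactose medium with 23 nl compound. Growth recovery read as OD600; NS1-free strain serves as control.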
# HCV inhibitor – blocks hepatitis C virus; Huh7.5.1 HCVcc-Cre infection, luciferase reporter, 44 h; Potency, µM (top dose mostly 41.8 µM), without a hit: top-dose activity change, negative = inhibition, most hits filed as inhibitors; actives 3.4% (n = 340,000); AID 651820; further: on the % scale 0 is the no-effect control and ±100 the full control effect
#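 Cells (1,000/well) were plated 4 h before compound, then infected with HCVcc-Cre virus (~0.5 moi). After 44 h further culture, infection was read as luciferase luminescence following a 15 min substrate incubation at room temperature.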
# Pf growth 48h – inhibits P. falciparum growth in the first generation, 48 h. actives 5.9% (n = 310,000). Potency, µM (series often up to 28.7 µM), for the others: at the highest dose activity change, negative = inhibition, usual class: inhibitors. P. falciparum luciferase growth in erythrocytes, 48 h. AID 504832; further: on the % scale 0 is the no-effect control and ±100 the full control effect
#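 Luciferase-expressing P. falciparum in infected erythrocytes (2% hematocrit, 0.1% parasitemia final) in RPMI 1640/0.5% Albumax were exposed to compound for 48 hours at 37 C, 5% CO2; growth read as luminescence.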
# An asterisk follows results filed as active; i = inactive; ? = inconclusive; / = no result shown; ! = not active in a repeat; [ ] = dose if it differs, or a comment. Rows were chosen to be rich in hits. Some 12% of all compounds tested hit in one or more screens of this group. Unless noted, the call rests on the fitted dose curve; in most records, active means well fitted curve in the direction sought with a large enough effect; inconclusive means small, poorly fitted or top-dose-only effect, or another doubt; inactive means no such curve, though single readings can be large; an effect the other way counts as inactive or inconclusive. Potency means the concentration at half of the fitted maximal effect.
SMILES,SARS PLP yeast,AMA1-RON2 inh,Pf growth 96h,NS1 function inh,HCV inhibitor,Pf growth 48h
COc1ccc(C2c3[nH]c4ccccc4c3CCN2C(=O)c2ccccc2C(C)=O)c(F)c1 (stereo not drawn),2%,-20%,-18%,7%,-26%,?
Cc1ccc(S(=O)(=O)N(C)c2ccc(C(=O)NCc3cccnc3)cc2)cc1,-6%,1%,?,-5%,2%,?
O=C(NCC(=O)N1CCC(Cc2ccccc2)CC1)c1ccc(Cl)cc1,-5%,8%,13µM*,-62%,?,0%
CN(CC(=O)Nc1ccc(Cl)cc1)C(=O)Cc1c(F)cccc1Cl,-2%,-3%,12µM*,10%,-26%,-17%
COc1ccc(-c2noc(C3CCCN(C(=O)c4ccc(C)cc4)C3)n2)cc1 (stereo not drawn),2%,-23%,-18%,-10%,13µM*,114%
CN(C)C(CNc1ccc(C(F)(F)F)cc1[N+](=O)[O-])c1ccccc1 (stereo not drawn),2%,14µM*,-28%,0%,-3%,?
COc1ccccc1NC(=O)COC(=O)c1cc2ccccc2cc1O,7%,-5%,21%,/,6%,?
Cc1cccc(NS(=O)(=O)c2cccc(C(=O)NCC3(N4CCOCC4)CCCCC3)c2)c1,/,-6%,/,/,?,/
Cc1ccc(Cn2c(N3CCCCCC3)nc3c2c(=O)[nH]c(=O)n3C)cc1,0%,0%,/,-5%,-21%,4.1µM*
CCNS(=O)(=O)c1ccc(CCC(=O)Nc2ccc3c(c2)OCCO3)cc1,2%,0%,?,7%,6%,9.3µM*
COC(=O)c1ccccc1C(=O)N1CCC(CCC(=O)NC2CC2)CC1,-6%,-12%,?,-5%,16%,-17%
NC(=O)CC(NC(=O)c1ccccc1)c1ccc(NCc2ccc(F)c(F)c2)c([N+](=O)[O-])c1 (stereo not drawn),2%,-9%,?,6%,-2%,?
C/C(=C\c1ccccc1)CN1CCN(C(C)C)C(CCO)C1 (stereo not drawn),-3%,1%,?,15%,-18%,-3%
COC(=O)C(NC(=O)c1ccccc1C)(Nc1ncc(S(=O)(=O)c2ccc([N+](=O)[O-])cc2)s1)C(F)(F)F (stereo not drawn),6%,-24%,4.1µM*,10%,-17%,12µM*
Cc1cccc(-c2cc3nc4c(c(N5CCC6(CC5)OCCO6)n3n2)CCCC4)c1,/,-1%,/,-57%,10µM*,/
C/C(=N\NC(=O)COc1cccc(Br)c1)c1ccc2c(c1)OCCO2,16%,75%,56%,/,0%,0%
Cc1ccc(S(=O)(=O)NCC(=O)N2CCN(S(=O)(=O)c3ccc(Cl)cc3)CC2)cc1C,-1%,10%,0%,/,0%,-2%
COc1ccc(N(C)C(=O)c2ccc3snnc3c2)cc1,9%,-9%,10µM*,2%,14%,0%
O=C1C(Cl)=C(NCc2cccnc2)C(=O)c2ccccc21,-9%,-14%,8.3µM*,-6%,13µM*,9.3µM*
COc1cc(-c2nnc(CSc3nnc(N)s3)o2)cc(OC)c1OC,-19%,-5%,-15%,13%,-11%,10%
COc1ccc(S(=O)(=O)N2CCOCC2)cc1NC(=O)c1ccc(-n2nc(C)cc2C)cc1,0%,-6%,?,-3%,-27%,10µM*
COc1ccc(-c2cc(C(F)(F)F)nc(N3CCN(Cc4ccccc4)CC3)n2)cc1OC,3%,-3%,69%,-50%,-18%,10µM*
Cc1ccc(-c2nnc(N3CCN(C(=O)c4cccs4)CC3)c3ccccc23)cc1,-1%,-8%,4.7µM*,-1%,?,8.3µM*
COc1ccc(C=NNc2nc3ccccc3s2)cc1,/,33%,/,/,8%,/
O=C(CCCc1c[nH]c2ccccc12)N[C@@H](Cc1c[nH]c2ccccc12)C(=O)O,-5%,12%,8.3µM*,5%,-3%,9.3µM*
SMILES,SARS PLP yeast,AMA1-RON2 inh,Pf growth 96h,NS1 function inh,HCV inhibitor,Pf growth 48h
CCC(CC)NC(=O)c1cc2c(C)nn(Cc3ccccc3Cl)c2s1,-3%,29%,/,7%,?,13µM*
CCOc1cc(CNC2CCCC2)cc(Cl)c1OCc1ccccc1,-6%,0%,?,-25%,13µM*,13µM*
O=C1C=C(c2ccccc2)C[C@H](c2cccs2)[C@H]1n1cnc([N+](=O)[O-])c1,-3%,-1%,?,1%,-29%,13µM*
CCOC(=O)C(=CNc1ccc(N2CCCCC2)c(S(=O)(=O)Nc2ccccc2OC)c1)C(=O)OCC,/,-6%[11.6 µM],/,/,?,/
CCN(CC)S(=O)(=O)c1ccc(N2CCOCC2)c(NC(=O)COc2ccc(Cl)cc2)c1,-4%,-1%,?,-3%,10µM*,?
Cc1csc2ncnc(NCCc3ccccn3)c12,-1%,-7%,12%,/,7.1µM*,18%
O=C(CCn1c(=O)oc2ccc(Cl)cc21)N1CCN(Cc2ccccc2)CC1,2%,-2%,?,-1%,2%,0%
CCN1/C(=C/C=C/c2sc3ccccc3[n+]2CC)Sc2ccccc21,/,?,0.15µM*,/,1.6µM*,0.33µM*
CC(=O)NC1C(OCc2ccccc2)OC2COC(c3ccccc3)OC2C1OCC(=O)O (stereo not drawn),0%,76%,-21%,8%,-8%,36%
O=C(OCc1ccccc1F)c1cc(S(=O)(=O)N2CCCCC2)ccc1N1CCOCC1,/,-7%,/,/,/,/
C=CCn1c(SCc2cc(=O)n3ccsc3n2)nc2scc(C3CC3)c2c1=O,-4%,-5%,4.1µM*,-11%,?,?
CCc1nnc(NC(=O)c2cc(S(=O)(=O)N3CCN(c4ccccc4)CC3)ccc2Cl)s1,7%,2%,6%,8%,-12%,-2%
CCCCNC(=O)C(NC(=O)c1cccnc1)C(=O)c1ccccc1 (stereo not drawn),/,-5%,/,/,/,/
CCOC(=O)c1[nH]c2ccc(OC)cc2c1NC(=O)NC(C)C,4%,6%,14%,2%,0%,?
Cc1ccc(-c2nnc(N3CCN(C(=O)COc4ccccc4)CC3)c3ccccc23)cc1,-26%,-9%,5.2µM*,-78%,13µM*,/
O=C(COc1ccc2c3c(c(=O)oc2c1)CCCC3)N1CCN(c2ccccc2)CC1,0%,1%,?,4%,?,-2%
CCOc1cc(S(=O)(=O)N2CC=C(c3ccc(F)cc3)CC2)c(OCC)cc1-n1cnnn1,-4%,8%,?,-23%,-16%,7.4µM*
CCOc1ccccc1/C=C(/NC(=O)c1ccccc1)C(=O)N1CCCCC1,-1%,-28%,98%,-3%,-16%,?
COc1cccc2cc(-c3nnc(SCC(=O)Nc4nc(C)cs4)n3C)oc12,4%,4%,?,?,13µM*,?
COc1ccccc1CCNC(=O)c1ccc(NC(=O)CC2SC(N3CCCCC3)=NC2=O)cc1 (stereo not drawn),2%,-5%,10µM*,/,?,12µM*
